# Data taken from article PMC7862700, “An all-to-all approach to the identification of sequence-specific readers for epigenetic DNA modifications on cytosine”.
# Columns and labels:
# Experiment in all cases: DAPPL (digital affinity profiling via proximity ligation, sequencing); 10 mM Tris-HCl pH 7.5, 50 mM NaCl, 1 mM DTT, 4% glycerol, room temperature, 30 min; GST-TFs on glutathione beads, 16-mer random dsDNA library, 0.1% formaldehyde crosslink after washing; high values mean tight binding
# FLI1 = biological target: T1, FLI1 (Homo sapiens, UniProt Q01543 1-452); conditions: protein: recombinant; tags: N-terminal GST; dsDNA, one strand shown
# T1 sequence: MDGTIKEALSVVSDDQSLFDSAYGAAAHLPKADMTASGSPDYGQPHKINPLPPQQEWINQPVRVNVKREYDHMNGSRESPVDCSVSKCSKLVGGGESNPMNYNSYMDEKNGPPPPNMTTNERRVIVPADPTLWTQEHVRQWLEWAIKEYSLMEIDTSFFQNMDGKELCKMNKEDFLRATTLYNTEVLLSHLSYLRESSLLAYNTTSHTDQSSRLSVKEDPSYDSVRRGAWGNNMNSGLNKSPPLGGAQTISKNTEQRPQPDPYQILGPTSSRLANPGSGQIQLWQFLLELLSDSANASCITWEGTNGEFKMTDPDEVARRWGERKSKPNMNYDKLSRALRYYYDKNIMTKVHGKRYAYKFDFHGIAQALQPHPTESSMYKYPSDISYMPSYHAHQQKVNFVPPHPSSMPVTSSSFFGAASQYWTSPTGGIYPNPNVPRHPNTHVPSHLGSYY
# Outline: (§1)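 The binding signal reported is, for every hexamer, its read frequency for a factor over its read frequency for the tag-only sample. Reads came from pools of yeast-expressed, GST-fused human transcription factors on glutathione beads, barcoded with DNA and mixed with that sample, which were incubated with 200 nmole of a random double-stranded 16-mer DNA library in Tris/NaCl/DTT/glycerol buffer at room temperature for 30 min. After washing, the pools were crosslinked with 0.1% formaldehyde, proximity-ligated with BsaI/T4 ligase for 1 h at 37 °C, PCR-amplified and sequenced on an Illumina NextSeq500.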
# ELK1 = biological target: T2, ELK1 (Homo sapiens, UniProt P19419 1-428); conditions: protein: recombinant; tags: N-terminal GST; dsDNA, one strand shown
# T2 sequence: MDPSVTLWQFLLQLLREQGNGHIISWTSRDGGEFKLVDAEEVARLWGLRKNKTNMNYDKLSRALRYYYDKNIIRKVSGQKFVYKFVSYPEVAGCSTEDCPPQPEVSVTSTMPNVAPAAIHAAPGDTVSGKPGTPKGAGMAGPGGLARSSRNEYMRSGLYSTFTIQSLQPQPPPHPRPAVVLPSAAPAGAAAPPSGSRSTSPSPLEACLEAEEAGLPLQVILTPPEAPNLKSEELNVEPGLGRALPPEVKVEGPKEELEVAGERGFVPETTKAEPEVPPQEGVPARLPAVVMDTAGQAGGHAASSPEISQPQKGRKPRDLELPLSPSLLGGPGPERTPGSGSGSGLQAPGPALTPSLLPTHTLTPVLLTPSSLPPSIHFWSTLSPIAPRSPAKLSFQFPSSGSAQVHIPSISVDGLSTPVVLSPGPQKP
# Outline: as §1
# GABPA = biological target: T3, GABPA (Homo sapiens, UniProt Q06546 1-454); conditions: protein: recombinant; tags: N-terminal GST; dsDNA, one strand shown
# T3 sequence: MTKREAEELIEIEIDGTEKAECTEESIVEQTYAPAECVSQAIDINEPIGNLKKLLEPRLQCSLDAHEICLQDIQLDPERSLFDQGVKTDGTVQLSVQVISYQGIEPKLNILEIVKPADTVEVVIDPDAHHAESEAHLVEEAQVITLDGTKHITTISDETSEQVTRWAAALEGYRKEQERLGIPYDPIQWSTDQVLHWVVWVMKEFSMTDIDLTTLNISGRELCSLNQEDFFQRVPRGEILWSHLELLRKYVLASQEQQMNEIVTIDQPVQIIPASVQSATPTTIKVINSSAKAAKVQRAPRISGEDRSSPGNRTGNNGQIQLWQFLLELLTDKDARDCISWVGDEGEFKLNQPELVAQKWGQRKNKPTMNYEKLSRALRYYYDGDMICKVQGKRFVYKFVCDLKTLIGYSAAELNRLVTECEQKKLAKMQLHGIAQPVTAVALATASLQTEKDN
# Outline: as §1
# ERG = biological target: T4, ERG (Homo sapiens, UniProt P11308 1-479); conditions: protein: recombinant; tags: N-terminal GST; dsDNA, one strand shown
# T4 sequence: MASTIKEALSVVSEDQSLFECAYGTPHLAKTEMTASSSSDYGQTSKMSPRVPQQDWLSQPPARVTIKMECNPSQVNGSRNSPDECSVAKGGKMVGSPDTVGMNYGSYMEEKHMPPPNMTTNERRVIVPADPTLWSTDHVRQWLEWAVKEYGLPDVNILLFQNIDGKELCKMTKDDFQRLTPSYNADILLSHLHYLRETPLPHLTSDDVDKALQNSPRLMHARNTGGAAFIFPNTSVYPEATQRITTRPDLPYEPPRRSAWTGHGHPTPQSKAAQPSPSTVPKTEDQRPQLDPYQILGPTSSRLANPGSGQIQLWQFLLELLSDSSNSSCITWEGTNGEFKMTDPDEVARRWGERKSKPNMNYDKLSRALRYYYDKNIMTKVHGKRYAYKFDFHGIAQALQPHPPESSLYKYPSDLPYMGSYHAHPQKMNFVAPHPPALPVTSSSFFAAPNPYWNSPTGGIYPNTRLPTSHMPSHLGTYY
# Outline: as §1
# ELF1 = ELF1 (Homo sapiens, UniProt P32519 1-619); conditions: protein: recombinant; tags: N-terminal GST; dsDNA, one strand shown
# Outline: as §1
# EHF = biological target: T5, EHF (Homo sapiens, UniProt Q9NZC4 1-300); conditions: protein: recombinant; tags: N-terminal GST; dsDNA, one strand shown
# T5 sequence: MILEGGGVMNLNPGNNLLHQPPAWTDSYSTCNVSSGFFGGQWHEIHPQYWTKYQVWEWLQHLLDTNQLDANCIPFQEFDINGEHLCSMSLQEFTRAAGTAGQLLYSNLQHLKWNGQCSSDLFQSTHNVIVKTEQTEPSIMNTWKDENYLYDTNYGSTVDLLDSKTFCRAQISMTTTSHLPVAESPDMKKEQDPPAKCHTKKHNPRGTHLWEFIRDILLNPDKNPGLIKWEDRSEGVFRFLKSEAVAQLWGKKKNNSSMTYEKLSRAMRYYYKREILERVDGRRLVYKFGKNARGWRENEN
# Outline: as §1
# SPI1 = SPI1 (Homo sapiens, UniProt P17947 1-270); conditions: protein: recombinant; tags: N-terminal GST; dsDNA, one strand shown
# Outline: as §1
# SPIB = SPIB (Homo sapiens, UniProt Q01892 1-262); conditions: protein: recombinant; tags: N-terminal GST; dsDNA, one strand shown
# Outline: as §1
# ELK3 = biological target: T6, ELK3 (Homo sapiens, UniProt P41970 1-407); conditions: protein: recombinant; tags: N-terminal GST; dsDNA, one strand shown
# T6 sequence: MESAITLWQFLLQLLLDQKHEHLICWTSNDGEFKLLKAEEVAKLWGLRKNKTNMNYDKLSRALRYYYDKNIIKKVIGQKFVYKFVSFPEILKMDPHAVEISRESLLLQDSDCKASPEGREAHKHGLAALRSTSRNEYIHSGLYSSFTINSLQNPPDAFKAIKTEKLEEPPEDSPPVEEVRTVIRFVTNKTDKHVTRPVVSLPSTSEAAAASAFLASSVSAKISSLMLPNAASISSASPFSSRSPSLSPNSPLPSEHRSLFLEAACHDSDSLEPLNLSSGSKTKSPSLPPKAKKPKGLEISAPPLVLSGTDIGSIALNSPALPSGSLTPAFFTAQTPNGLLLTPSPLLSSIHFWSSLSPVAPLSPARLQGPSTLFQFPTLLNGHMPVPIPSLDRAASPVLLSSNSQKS
# Outline: as §1
# FEV = biological target: T7, FEV (Homo sapiens, UniProt Q99581 1-238); conditions: protein: recombinant; tags: N-terminal GST; dsDNA, one strand shown
# T7 sequence: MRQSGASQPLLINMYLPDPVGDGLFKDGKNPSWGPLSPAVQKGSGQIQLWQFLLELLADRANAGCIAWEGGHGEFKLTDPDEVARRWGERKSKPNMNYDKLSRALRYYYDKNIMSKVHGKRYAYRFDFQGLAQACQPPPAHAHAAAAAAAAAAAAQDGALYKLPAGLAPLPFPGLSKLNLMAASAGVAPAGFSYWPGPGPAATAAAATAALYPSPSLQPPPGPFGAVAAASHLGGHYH
# Outline: as §1
# ETV5 = ETV5 (Homo sapiens, UniProt P41161 1-510); conditions: protein: recombinant; tags: N-terminal GST; dsDNA, one strand shown
# Outline: as §1
# HSF1 = HSF1 (Homo sapiens, UniProt Q00613 1-529); conditions: protein: recombinant; tags: N-terminal GST; chain copies: 3; dsDNA, one strand shown
# Outline: as §1
# SPIC = biological target: T8, SPIC (Homo sapiens, UniProt Q8N5J4 1-248); conditions: protein: recombinant; tags: N-terminal GST; dsDNA, one strand shown
# T8 sequence: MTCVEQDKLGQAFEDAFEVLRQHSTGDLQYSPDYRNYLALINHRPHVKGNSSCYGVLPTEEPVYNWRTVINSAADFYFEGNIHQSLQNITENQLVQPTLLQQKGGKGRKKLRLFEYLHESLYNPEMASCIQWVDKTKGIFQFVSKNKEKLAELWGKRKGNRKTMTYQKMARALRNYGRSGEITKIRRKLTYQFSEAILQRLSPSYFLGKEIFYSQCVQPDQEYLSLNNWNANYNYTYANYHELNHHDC
# Outline: as §1
# ELF4 = ELF4 (Homo sapiens, UniProt Q99607 1-663); conditions: protein: recombinant; tags: N-terminal GST; dsDNA, one strand shown
# Outline: as §1
# ELK4 = biological target: T9, ELK4 (Homo sapiens, UniProt P28324-2 1-405); conditions: protein: recombinant; tags: N-terminal GST; dsDNA, one strand shown
# T9 sequence: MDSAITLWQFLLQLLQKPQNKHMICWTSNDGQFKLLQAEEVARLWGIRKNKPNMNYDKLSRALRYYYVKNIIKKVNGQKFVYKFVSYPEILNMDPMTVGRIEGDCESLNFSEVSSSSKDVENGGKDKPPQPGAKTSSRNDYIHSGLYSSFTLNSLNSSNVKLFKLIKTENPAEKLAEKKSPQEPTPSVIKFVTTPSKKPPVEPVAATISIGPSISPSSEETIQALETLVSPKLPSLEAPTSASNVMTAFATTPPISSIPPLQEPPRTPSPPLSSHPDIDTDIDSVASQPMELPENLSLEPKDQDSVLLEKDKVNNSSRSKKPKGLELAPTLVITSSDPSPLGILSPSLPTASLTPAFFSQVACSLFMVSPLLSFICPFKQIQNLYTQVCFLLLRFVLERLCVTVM
# Outline: as §1
# ETV2 = biological target: T10, ETV2 (Homo sapiens, UniProt O00321 1-342); conditions: protein: recombinant; tags: N-terminal GST; dsDNA, one strand shown
# T10 sequence: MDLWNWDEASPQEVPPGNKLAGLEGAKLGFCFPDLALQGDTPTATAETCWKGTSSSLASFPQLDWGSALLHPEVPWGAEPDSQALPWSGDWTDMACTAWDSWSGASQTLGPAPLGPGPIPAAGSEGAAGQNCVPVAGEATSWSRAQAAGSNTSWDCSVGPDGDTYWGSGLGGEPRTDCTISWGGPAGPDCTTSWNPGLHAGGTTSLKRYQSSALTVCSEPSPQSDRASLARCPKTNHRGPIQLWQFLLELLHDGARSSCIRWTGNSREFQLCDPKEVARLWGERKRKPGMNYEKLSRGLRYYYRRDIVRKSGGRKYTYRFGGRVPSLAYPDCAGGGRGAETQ
# Outline: as §1
# ELF3 = biological target: T11, ELF3 (Homo sapiens, UniProt P78545 1-371); conditions: protein: recombinant; tags: N-terminal GST; dsDNA, one strand shown
# T11 sequence: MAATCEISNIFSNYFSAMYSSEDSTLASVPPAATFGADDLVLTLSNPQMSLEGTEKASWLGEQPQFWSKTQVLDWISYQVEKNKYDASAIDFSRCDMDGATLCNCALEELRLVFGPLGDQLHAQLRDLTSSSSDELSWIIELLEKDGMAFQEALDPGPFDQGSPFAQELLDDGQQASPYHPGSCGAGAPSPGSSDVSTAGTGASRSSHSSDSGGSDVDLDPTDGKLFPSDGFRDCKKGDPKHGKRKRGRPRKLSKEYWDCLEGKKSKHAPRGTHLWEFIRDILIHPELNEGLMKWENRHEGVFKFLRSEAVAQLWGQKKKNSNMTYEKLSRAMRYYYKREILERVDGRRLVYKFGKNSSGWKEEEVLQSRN
# Outline: as §1
# CRX = CRX (Homo sapiens, UniProt O43186 1-299); conditions: protein: recombinant; tags: N-terminal GST; dsDNA, one strand shown
# Outline: as §1
# ETV1 = ETV1 (Homo sapiens, UniProt P50549 1-477); conditions: protein: recombinant; tags: N-terminal GST; dsDNA, one strand shown
# Outline: as §1
# Sequence of ELF1 (P32519 whole entry): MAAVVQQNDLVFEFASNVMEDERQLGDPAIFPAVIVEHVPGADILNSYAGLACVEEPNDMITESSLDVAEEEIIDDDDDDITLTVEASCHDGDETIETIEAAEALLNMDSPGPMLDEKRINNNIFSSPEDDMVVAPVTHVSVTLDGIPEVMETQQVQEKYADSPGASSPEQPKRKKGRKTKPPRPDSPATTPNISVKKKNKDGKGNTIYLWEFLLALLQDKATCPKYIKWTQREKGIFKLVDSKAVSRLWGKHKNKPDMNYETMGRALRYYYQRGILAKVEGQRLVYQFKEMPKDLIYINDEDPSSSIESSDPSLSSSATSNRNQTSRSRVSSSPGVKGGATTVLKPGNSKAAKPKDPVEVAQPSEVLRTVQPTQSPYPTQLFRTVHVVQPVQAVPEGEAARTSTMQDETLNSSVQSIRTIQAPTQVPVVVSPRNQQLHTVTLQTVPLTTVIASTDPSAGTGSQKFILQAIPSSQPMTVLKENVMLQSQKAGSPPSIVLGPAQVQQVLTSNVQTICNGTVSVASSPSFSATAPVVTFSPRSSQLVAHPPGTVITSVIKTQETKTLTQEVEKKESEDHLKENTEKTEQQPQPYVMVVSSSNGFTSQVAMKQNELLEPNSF
# Sequence of ELF4 (Q99607 whole entry): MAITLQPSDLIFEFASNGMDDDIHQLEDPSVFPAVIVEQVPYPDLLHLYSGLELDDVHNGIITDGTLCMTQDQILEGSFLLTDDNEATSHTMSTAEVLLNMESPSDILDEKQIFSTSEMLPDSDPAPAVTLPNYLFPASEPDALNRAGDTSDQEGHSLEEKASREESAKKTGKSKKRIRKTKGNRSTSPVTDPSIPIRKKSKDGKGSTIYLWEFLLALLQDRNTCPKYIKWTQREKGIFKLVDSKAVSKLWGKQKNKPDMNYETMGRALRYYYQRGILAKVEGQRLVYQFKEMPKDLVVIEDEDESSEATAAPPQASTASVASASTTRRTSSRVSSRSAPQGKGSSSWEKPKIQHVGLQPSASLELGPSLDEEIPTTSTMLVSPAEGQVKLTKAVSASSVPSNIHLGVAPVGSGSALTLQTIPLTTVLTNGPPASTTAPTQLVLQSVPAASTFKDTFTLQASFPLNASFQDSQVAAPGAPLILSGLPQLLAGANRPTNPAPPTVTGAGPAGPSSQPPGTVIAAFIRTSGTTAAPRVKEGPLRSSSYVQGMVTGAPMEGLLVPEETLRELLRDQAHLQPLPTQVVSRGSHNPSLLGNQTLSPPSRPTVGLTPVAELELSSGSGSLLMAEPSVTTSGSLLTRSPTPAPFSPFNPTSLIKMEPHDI
# Sequence of HSF1 (Q00613 whole entry): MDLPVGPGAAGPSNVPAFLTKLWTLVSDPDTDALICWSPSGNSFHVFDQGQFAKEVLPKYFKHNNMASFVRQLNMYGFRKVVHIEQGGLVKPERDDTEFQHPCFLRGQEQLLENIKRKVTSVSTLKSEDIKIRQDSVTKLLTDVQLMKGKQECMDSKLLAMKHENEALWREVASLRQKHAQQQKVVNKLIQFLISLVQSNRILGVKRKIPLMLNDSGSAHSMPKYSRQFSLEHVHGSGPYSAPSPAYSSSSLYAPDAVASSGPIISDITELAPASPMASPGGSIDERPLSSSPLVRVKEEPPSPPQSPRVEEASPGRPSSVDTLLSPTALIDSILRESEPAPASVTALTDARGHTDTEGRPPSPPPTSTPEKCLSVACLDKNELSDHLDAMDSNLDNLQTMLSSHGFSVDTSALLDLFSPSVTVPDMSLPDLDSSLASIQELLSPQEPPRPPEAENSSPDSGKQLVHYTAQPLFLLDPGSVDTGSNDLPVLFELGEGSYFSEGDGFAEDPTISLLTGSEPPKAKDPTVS
# Sequence of ETV5 (P41161 whole entry): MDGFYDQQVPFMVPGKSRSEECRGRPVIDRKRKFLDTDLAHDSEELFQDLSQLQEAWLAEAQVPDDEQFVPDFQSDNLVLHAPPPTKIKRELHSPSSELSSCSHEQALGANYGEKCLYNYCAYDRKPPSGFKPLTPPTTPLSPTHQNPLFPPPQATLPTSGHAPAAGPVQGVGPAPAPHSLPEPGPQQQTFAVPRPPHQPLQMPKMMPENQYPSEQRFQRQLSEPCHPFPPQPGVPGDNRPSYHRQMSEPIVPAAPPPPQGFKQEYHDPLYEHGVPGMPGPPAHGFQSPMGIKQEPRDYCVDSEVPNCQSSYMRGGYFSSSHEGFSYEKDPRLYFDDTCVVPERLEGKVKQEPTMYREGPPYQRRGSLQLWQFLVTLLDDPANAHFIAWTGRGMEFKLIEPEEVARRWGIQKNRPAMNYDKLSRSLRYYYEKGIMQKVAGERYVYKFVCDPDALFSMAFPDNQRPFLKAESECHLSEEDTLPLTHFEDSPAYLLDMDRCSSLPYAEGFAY
# Sequence of CRX (O43186 whole entry): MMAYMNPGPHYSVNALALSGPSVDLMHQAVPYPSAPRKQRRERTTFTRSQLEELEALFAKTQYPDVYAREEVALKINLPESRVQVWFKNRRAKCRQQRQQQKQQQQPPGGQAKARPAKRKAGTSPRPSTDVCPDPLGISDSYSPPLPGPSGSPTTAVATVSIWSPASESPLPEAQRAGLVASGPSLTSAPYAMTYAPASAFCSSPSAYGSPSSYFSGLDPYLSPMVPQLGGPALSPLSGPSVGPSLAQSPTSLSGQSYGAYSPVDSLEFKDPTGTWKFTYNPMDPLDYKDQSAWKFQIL
# Sequence of SPIB (Q01892 whole entry): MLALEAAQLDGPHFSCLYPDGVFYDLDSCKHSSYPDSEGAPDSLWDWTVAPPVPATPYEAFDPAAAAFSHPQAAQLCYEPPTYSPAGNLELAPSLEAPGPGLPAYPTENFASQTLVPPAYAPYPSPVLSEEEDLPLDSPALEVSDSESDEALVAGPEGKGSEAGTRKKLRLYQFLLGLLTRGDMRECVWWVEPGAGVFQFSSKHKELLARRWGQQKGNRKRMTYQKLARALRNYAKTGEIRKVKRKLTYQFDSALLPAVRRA
# Sequence of ETV1 (P50549 whole entry): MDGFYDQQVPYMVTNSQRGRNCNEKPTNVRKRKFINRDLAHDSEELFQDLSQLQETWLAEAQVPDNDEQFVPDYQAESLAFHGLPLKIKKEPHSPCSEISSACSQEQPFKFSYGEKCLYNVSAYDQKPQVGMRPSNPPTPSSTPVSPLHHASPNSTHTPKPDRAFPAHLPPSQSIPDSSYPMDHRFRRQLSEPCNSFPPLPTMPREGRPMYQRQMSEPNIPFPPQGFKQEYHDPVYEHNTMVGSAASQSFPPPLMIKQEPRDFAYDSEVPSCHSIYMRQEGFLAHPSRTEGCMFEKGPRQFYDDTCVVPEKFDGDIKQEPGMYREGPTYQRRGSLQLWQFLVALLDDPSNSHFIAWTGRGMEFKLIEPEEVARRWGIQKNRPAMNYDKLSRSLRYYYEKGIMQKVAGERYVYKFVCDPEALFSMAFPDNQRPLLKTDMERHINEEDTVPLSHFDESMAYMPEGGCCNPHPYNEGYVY
sequence,measurement,setting,value
TTTAAT,binding signal,FLI1,"1.4 fold enrichment (6-mer frequency, TF over GST control)"
same,binding signal,ELK1,"1.28 fold enrichment (6-mer frequency, TF over GST control)"
same,binding signal,GABPA,"1.29 fold enrichment (6-mer frequency, TF over GST control)"
same,binding signal,ERG,"1.27 fold enrichment (6-mer frequency, TF over GST control)"
same,binding signal,ELF1,"1.29 fold enrichment (6-mer frequency, TF over GST control)"
same,binding signal,EHF,"1.35 fold enrichment (6-mer frequency, TF over GST control)"
same,binding signal,SPI1,"1.23 fold enrichment (6-mer frequency, TF over GST control)"
same,binding signal,SPIB,"1.35 fold enrichment (6-mer frequency, TF over GST control)"
same,binding signal,ELK3,"1.36 fold enrichment (6-mer frequency, TF over GST control)"
same,binding signal,FEV,"1.26 fold enrichment (6-mer frequency, TF over GST control)"
same,binding signal,ETV5,"1.32 fold enrichment (6-mer frequency, TF over GST control)"
same,binding signal,HSF1,"2.06 fold enrichment (6-mer frequency, TF over GST control)"
same,binding signal,SPIC,"1.25 fold enrichment (6-mer frequency, TF over GST control)"
same,binding signal,ELF4,"1.32 fold enrichment (6-mer frequency, TF over GST control)"
same,binding signal,ELK4,"1.35 fold enrichment (6-mer frequency, TF over GST control)"
same,binding signal,ETV2,"1.06 fold enrichment (6-mer frequency, TF over GST control)"
same,binding signal,ELF3,"1.3 fold enrichment (6-mer frequency, TF over GST control)"
same,binding signal,CRX,"3.28 fold enrichment (6-mer frequency, TF over GST control)"
same,binding signal,ETV1,"1.34 fold enrichment (6-mer frequency, TF over GST control)"
